Compound activity deposited in PubChem by several laboratories.
A selection: hits, their analogues and other compounds. The true share with any hit is near 5.4%.
AHR activator = activates the human aryl hydrocarbon receptor; 2.5% of 320,000 active; AHR-responsive luciferase reporter cells, luminescence; activation, % at 5 µM; in the data active = activation above about 47%;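 also: 0% = vehicle wells and 100% = reference agonist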
FXN GAA850 act = increases GAA850 frataxin promoter reporter activity. AID 540364. activation, % at 6 µM. HEK293 lucGAA850 FXN promoter luciferase reporter, 24 h; percent of 10 µM SAHA response. 0.56% of 360,000 active;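 active = activation above the average of all compounds screened plus 3 SD, cutoff fixed separately per campaign, cut at about 7.5% in these data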;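 also: 0% = DMSO wells and 100% = 10 µM SAHA wells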
DAX1 inh = inhibits human nuclear receptor DAX1 | AID 504766 | inhibition, % at 6.75 µM | HEK293 Gal4-DAX1 luciferase reporter, luminescence | 0.99% of 340,000 active;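 active = inhibition above the mean over all tested compounds plus 3 SD, cut at about 4.2% in these data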;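 also: 0% = DAX1-transfected cells with DMSO and 100% = empty-vector control cells with DMSO; inhibition shows as a rise in luminescence from relieved DAX1 repression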
HSF1 inhib = HSF1 inhibition. NIH3T3-HGL HSE-luciferase, MG132-induced, luminescence 8 h; active compounds read low. activity change, negative = inhibition, % at 7.5 µM (by protocol). 0.77% of 300,000 active. AID 2098;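 active = more than half of replicate wells show activity change below -50%, luminescence cut by over half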;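 also: luciferase reports HSF-1 transcriptional activity via heat shock element; 0% = median of DMSO wells and -100% = zero luminescence signal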
HSF-1 act = increases HSF-1 driven luciferase reporter signal; NIH3T3-HGL HSF-1 luciferase reporter, MG132, 8 h; 100% = twice DMSO control signal; activation, % at 9 µM; 1.7% of 300,000 active;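 active = mean replicate activation of at least 50% with a set share of replicates each reaching 50%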;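 also: 0% = median of the neutral control wells and 100% = twice that signal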
The depositor's hits bear a star; ? = inconclusive; nt = no result shown.

SMILES	AHR activator	FXN GAA850 act	DAX1 inh	HSF1 inhib	HSF-1 act
CCN(CC)C(=O)CSc1nnc2cc(C)c3ccccc3n12	52.1*	-1.4	-0.6	nt	nt
COc1ccc(OC)c(S(=O)(=O)NC(N)=NCCc2ccccc2)c1	-0.8	0.6	-0.2	-5.5	17.1
Cc1ccc(-c2noc(CCC(=O)Nc3cc(C)ccn3)n2)cc1	0.0	-2.0	-0.1	26.6	69.1*
O=C(O)CSc1nnc2n(-c3ccccc3)c(=O)c3ccccc3n12	-0.8	1.4	5.4*	-1.8	2.1
Cc1ccc(C(=O)N/C(N)=N/c2nc3ccccc3o2)cc1	30.1	5.0	-0.3	10.2	19.4
Cc1ccc(S(=O)(=O)NCc2ccccc2)s1	-0.1	0.0	-0.7	-8.3	-7.0
Cc1sc(NC(=O)C2=COCCO2)nc1-c1ccc(Cl)cc1	65.2*	0.5	-0.1	17.1	10.6
O=C(N/N=C/c1cn(Cc2ccccc2)c2ccccc12)c1cc(O)cc(O)c1	nt	1.6	0.3	2.6	7.6
OCCc1c[nH]c2ccc(OCc3ccccc3)cc12	-1.1	-0.4	0.7	5.5	6.2
O=C(Nc1nc(-c2ccccc2)ns1)c1ccncc1	14.0	-0.7	8.4*	-3.9	-7.3
Brc1ccccc1C1CC(c2ccccc2)=Nc2ccccc2N1 (centres undefined)	40.2	5.8	2.2	18.9	46.3
CCCN1CCN(CCCNC(=O)c2cc3c(=O)[nH]c4ccc(C)cc4c3s2)CC1	12.7	0.0	6.4*	-1.1	1.2
O=C(Nc1ccncc1)C1COc2ccccc2O1 (centres undefined)	4.9	-1.6	-0.6	-1.3	-7.5
CC(C)c1ccccc1NC(=O)C1CCCN(C(=O)c2ccc(Cl)cc2)C1 (centres undefined)	nt	-1.1	0.1	nt	nt
CCc1ccc(C(=O)Nc2nc3ccccc3[nH]2)cc1	51.1*	-10.6	-4.6	-22.7	-17.8
Clc1ccc(CCNc2nc3ccccc3n3nnnc23)cc1	4.5	2.2	0.8	26.0	51.3*
Cc1ccc(C(=O)c2ccccc2C(=O)OCC(=O)N2C(C)CCCC2C)cc1 (centres undefined)	-2.4	1.0	0.9	nt	nt
CSCCC(NS(=O)(=O)c1ccc2c(c1)OCCO2)C(=O)N(C)Cc1ccccc1F (centres undefined)	-1.6	-0.5	0.1	nt	nt
OC(c1ccccc1)c1nc(-c2cccc(C(F)(F)F)c2)cs1 (centres undefined)	nt	0.6	nt	nt	nt
Nc1nc2n(c1C(=O)c1ccccc1)CCC2	3.2	2.4	-0.2	-70.1*	-75.5
COc1ccc2[nH]c(C(=O)Nc3ccc(C)c(F)c3)cc2c1	6.4	2.0	1.4	2.1	26.8
Cc1ccccc1NC(=S)NCc1ccc2[nH]c3c(c2c1)CCCC3	35.6	0.2	-0.5	-0.1	-6.0
O=C(Nc1ccc2ccccc2c1)c1ccccc1F	13.2	2.7	0.5	29.0	56.3*
O=C(CCC(=O)Nc1ccc(F)cc1)N/N=C/c1c[nH]c2ccccc12	50.3*	-0.3	-0.6	-1.5	-8.6
O=C1CN(C(=O)c2ccc(F)cc2)c2ccccc2N1	0.1	0.1	0.5	-0.9	-9.2
SMILES	AHR activator	FXN GAA850 act	DAX1 inh	HSF1 inhib	HSF-1 act
O=C(Nc1ccc(/C=C/c2nc3ccccc3o2)cc1)c1cccc(C(F)(F)F)c1	9.3	4.8	0.0	-5.3	-4.5
CCc1ccc2c(c1)C1(C(=O)N2)N2CCCC2C(C(=O)c2ccc3ccccc3c2)C12C(=O)Nc1ccccc12 (centres undefined)	13.0	5.7	1.1	39.5	65.3*
O=C(Cc1ccccc1F)Nc1ccc(SC(F)F)cc1	11.1	2.8	3.5	26.7	59.2*
CSCCC(NC(N)=O)C(=O)Nc1cccc(C#N)c1 (centres undefined)	0.4	-0.6	5.1*	-1.9	15.7
O=c1[nH]c(SCc2ccc(Cl)cc2)nc2ccsc12	7.4	nt	nt	72.1	126.9*
CSc1ccccc1-c1nnc(-c2ccc(Cl)cc2Cl)o1	-3.4	0.7	0.6	37.7	53.8*
CC1CC(C)CN(C(=O)c2ccc(CSc3nc4ccncc4[nH]3)cc2)C1 (centres undefined)	0.3	-0.2	-0.2	-67.4*	-72.8
CCCCN=C(Nc1ccc(Cl)cc1)c1cccnc1	88.5*	0.7	-1.2	9.7	42.0
COc1cc2[nH]c(C(=O)N3CCc4ccccc43)cc2c(OC)c1OC	25.8	-0.4	0.4	16.0	14.9
COc1ccc(CCNC(=O)c2ccccc2OCc2c(C)noc2C)cc1	0.2	-0.2	-1.0	nt	nt
COc1ccc(-c2nc(SC)n(C(=O)c3ccco3)n2)cc1	10.4	5.1	4.2*	18.1	30.8
CCC(=O)Nc1nc(N)n(-c2ccccc2)n1	4.3	1.2	-0.5	-4.6	-5.1
O=C(NCc1cccc(C(F)(F)F)c1)c1ccc2nc([C@H]3C[C@H](O)[C@@H](CO)O3)[nH]c2c1	nt	-0.8	nt	nt	nt
CC(OC(=O)c1cc(S(=O)(=O)N2CCOCC2)ccc1F)C(=O)NC1CCCCC1C (centres undefined)	19.6	-0.1	-0.5	-4.1	-3.4
OC1OC[C@@H](O)[C@H](O)[C@H]1O (some centres undefined)	1.0	nt	nt	-72.1*	-77.2
Cn1ncc(Br)c1C(=O)Nc1ccc(Br)cn1	174.8*	0.5	-0.2	-2.9	25.9
CCOc1ccc(N(C)S(=O)(=O)c2ccc3[nH]cc(C(=O)NCCCOC)c(=O)c3c2)cc1	47.8*	1.3	-0.2	-6.3	5.3
CCSc1nc2c(c(=O)[nH]1)C(c1cccnc1)C(C(=O)OC)=C(C)N2 (centres undefined)	4.2	-1.7	-1.0	nt	nt
Cc1cc(C)nc(NNC2=CC(=[N+]3CCCCC3)CC(C)(C)C2)n1	3.2	0.0	0.1	-71.0*	-76.9
Cc1cc(SCC(=O)c2ccc(O)c(O)c2)nc2ccccc12	-2.6	0.9	0.0	-0.4	7.3
Cn1cccc1/C=N/NC(=O)c1sc2ccccc2c1Cl	5.8	0.9	-0.1	15.8	45.4
CCN(CC)CCN=c1c(C)nc(C#N)c(N)n1O	nt	0.8	1.4	nt	nt
CCc1nc(Nc2ccc3c(c2)OCO3)c2oc3ccccc3c2n1	95.5*	0.7	1.4	-3.0	-7.3
Cc1ccc(S(=O)(=O)c2nc(-c3ccco3)oc2SC(C)C)cc1	-1.6	1.8	-1.7	3.5	3.2
CC(CC(=O)Nc1ccc2c(c1)c(=O)n(C)n2Cc1ccc(F)cc1)C(F)(F)F (centres undefined)	nt	-1.2	nt	nt	nt
O=C(Nc1nccs1)c1ccc2ccccc2c1	53.9*	3.3	2.7	35.1	41.9
CC(=O)n1cc([C@@H]2C=C(C(=O)Nc3ccccc3)O[C@H](OCCCCO)C2)c2ccccc21	56.5*	-0.8	0.7	4.3	7.5
CN(C(=O)/C=C/c1ccccc1)C1CCCCC1	4.4	4.1	nt	31.7	?
Cc1nn(C(C)C(=O)N2CCc3ccccc32)c(C)c1[N+](=O)[O-] (centres undefined)	63.0*	1.2	0.1	1.5	-3.9
